The structures appear in SMILES notation. The campaign covered roughly 52,000 compounds. About 4,300 (8.3%) were called active. Many of the other results were omitted from the sample, so actives are more common in it than they were. Values without a mark were called inactive. Rule as the data show it: active = survival mostly below about 52% (no sharp cut-off); inactive = mostly above about 56%.

The assay has as its system DeltatarO mutant. As to the kind of experiment: growth inhibition of S. aureus wild type versus tarO mutant, primary screen, teichoic acid synthesis inhibitors, RN4220, OD600 (AID 463173). The note with it: OD600, 18 h, active compounds read low, screened at 18.75 µg/mL (by protocol).
Take `Cc1cc(C)n(-c2n[nH]c(=S)c3ccccc23)n1`: the survival is 81%. The figure for `c1ccc(Nc2c(-c3ccccc3)nc3ncccn23)cc1` is 81%. Under `Cc1ccc(C)c(-c2ccc(=O)n(Cc3c(F)cccc3Cl)n2)c1` stands 81%; under `COc1ccccc1C(=O)Oc1c(Sc2ccccc2)c(C)nn1-c1ccccc1`, 62%; under `COc1ccccc1-c1nn(CCC(=O)Nc2cccc(C(C)=O)c2)c2nc(C)cc(C)c12`, 69%. Take `Cc1ccccc1Cn1c(C(=O)O)c(CNCc2cccc(F)c2)c2ccccc21`: the survival is 52% (active).

Take `CN(C)c1ccc(C(CNS(=O)(=O)c2ccc(Cl)cc2)N2CCCC2)cc1` (configuration not stated): the survival was 0% (active). The figure for `Cc1ccc(OCC(=O)Nc2cccc3ccc(C)nc23)c(C)c1` is 62%; for `COc1ccc(CCNC(=O)c2c(C)oc3nc(C)nc(N4CCOCC4)c23)cc1OC` it is 102%. Under `CCOC(=O)c1ccc(NC(=O)c2cc(=O)c3cc(CC)ccc3o2)cc1` stands 62%; under `COc1ccc(CCNc2nc3c(-c4cccc(C(F)(F)F)c4)nnn3c3ccccc23)cc1OC`, 85%.

With `O=C(Oc1ccc2c(c1)OCO2)c1cccc(S(=O)(=O)N2CCCC2)c1`, the survival is 58%.

As to `CC1CCN(C(=O)c2ccc3c(c2)N(Cc2ccccc2F)C(=O)c2ccccc2S3(=O)=O)CC1`, the survival was 80%. The figure for `CCN(CC)CC(C)CNC(=O)c1cc(-c2ccc(Br)s2)nc2ccccc12` (configuration not stated) is 31% (active); for `Cc1cccc(CSc2ncc(Cl)c(C(=O)Nc3nc4ccc(F)cc4s3)n2)c1` it is 33% (active). The figure for `CCCCCN1C(C(=O)c2ccccc2)=C(OC(=O)CC)c2ccccc2S1(=O)=O` is -4% (active); for `CCc1ccc2oc(-c3ccc(NC(=O)c4cccc(Cl)c4Cl)cc3)nc2c1` it is 63%; for `COc1ccc(CCNC(=O)C2COc3ccccc3O2)cc1` (configuration not stated) it is 89%. The figure for `CC1CC(C(F)F)n2nc(C(=O)Nc3sc4c(c3C#N)CCC(C(C)(C)C)C4)nc2N1` (configuration not stated) is 103%. Regarding `Cc1cccc(C)c1Nc1c(-c2ccccc2F)nc2cccc(C)n12`, the survival is 6% (active). For the compound `Cc1ccc(/C=C2\SC(=O)NC2=S)o1`, the survival was 33% (active). Consider `c1ccc(Cn2nnnc2C(c2ccccc2)N2CCN(Cc3ccncc3)CC2)cc1` (configuration not stated), for which the survival is 78%. Turning to `O=C(/C=C/c1ccccc1)Nc1nc2n(n1)C(c1ccc(Cl)cc1)C=C(c1ccccc1)N2` (configuration not stated), the survival was 38% (active). Turning to `CCCCCn1c(=O)[nH]c2cc(C(=O)N3CCN(c4cccc(Cl)c4)CC3)ccc2c1=O`, the survival was 71%. Regarding `CCc1ccc(Cn2c(CNS(=O)(=O)c3ccc(C)c(C)c3)nc3cccnc32)cc1`, the survival is 81%.

With `COC(=O)c1c(NC(=O)CCCOc2ccc(C)cc2)sc2c1C(C(=O)OC)CC2` (configuration not stated), the survival was 44%. The figure for `CCOC(=O)c1c(C)[nH]c(C)c1S(=O)(=O)N(C)CC(=O)Nc1cc(Cl)ccc1C` is 94%; for `Cc1ccc(Cl)cc1NC(=O)CCCn1c(=O)c2cccn2c2ccccc21` it is 61%. In the case of `CCOc1ccc(C(=O)c2oc3ccccc3c2NC(=O)Cc2coc3cc(C)cc(C)c23)cc1`, the survival is 100%. Consider `COc1ccc(OC)c(NC(=O)c2nc(SCc3ccc(F)cc3)ncc2Cl)c1`, for which the survival is 77%. The figure for `O=C(c1ccc2c(Cl)c3c(nc2c1)CCCC3)N1CCN(c2cccc(C(F)(F)F)c2)CC1` is 64%. The figure for `CCOc1ccc(/C=C/C(=O)Nc2sc3c(c2C(=O)OC)CCCC3)cc1` is 110%.

For `N#Cc1ccccc1CSc1nnc(-c2ccccc2)o1`, the survival is 61%. The figure for `O=C(Nc1nc2nc(-c3ccccc3)cc(=O)n2[nH]1)c1ccc(Cl)cc1` is 65%. The figure for `O=C(Nc1ccc(Cl)cc1)c1cc2c(Cl)nc3ccccc3c2s1` is 94%; for `COc1ccc(C2C(C(=O)Nc3ccccc3)=C(C)Nc3nc(-c4ccccc4)nn32)c(OC)c1` (configuration not stated) it is 82%; for `C=CCn1c(SCC(=O)c2cccs2)nc2sc(C)cc2c1=O` it is 93%.

For `CCc1ccc(C2N=C(N)Nc3nc4ccccc4n32)cc1` (configuration not stated), the survival was 137%. As to `CC1CCN(S(=O)(=O)c2ccc3c(c2)N(CC(=O)NCCN(C)C)C(=O)CS3)CC1`, the survival was 108%.

For the compound `COc1ccc(NC(=O)C(C)N2Cc3ccccc3C2=O)cc1OC` (configuration not stated), the survival is 101%.

As for `CCOC(=O)c1cc(-c2ccc(F)cc2)n(CCC(=O)Nc2ccccc2OC)c1C`, the survival was 101%.

As to `COCCn1c(SCC(=O)c2c[nH]c3ccccc23)nc2cc(C(=O)NCC(C)C)ccc2c1=O`, the survival was 100%. Take `CC1Cc2ccccc2N1C(=O)c1cnsn1` (configuration not stated): the survival is 97%. The figure for `CCOC(=O)c1c(NC(=O)CSc2cn(CCNC(=O)c3ccc(OCC)cc3)c3ccccc23)sc2c1CCC2` is 91%; for `CCN(CC)C(=O)CSc1nc(-c2ccccc2F)nc2c1Cc1c(CO)cnc(C)c1O2` it is 101%; for `CCOC(=O)c1cnc2ccc(C(=O)OC)cc2c1Nc1ccccc1CC` it is -3% (active). Under `COc1ccc(OCc2ccc(-c3nc(C#N)c(N4CCC(C(N)=O)CC4)o3)o2)cc1` stands 72%; under `Cc1ccc(Nc2c(-c3ccsc3)nc3c(C)cccn23)cc1`, 20% (active).

Take `Cn1c(=O)c2ccccc2n2c(CCC(=O)N3CCN(c4cccc(Cl)c4)CC3)nnc12`: the survival was 82%. Under `COc1ccc(/C=C(\NC(=O)c2ccccc2)C(N)=O)cc1` stands 79%; under `Cc1ccccc1OCCn1c(CCNC(=O)C(C)(C)C)nc2ccccc21`, 82%; under `COc1ccccc1-c1cc2nc(C)c(CCC(=O)NCCc3cccc(C)c3)c(C)n2n1`, 55%. The figure for `COc1ccc(OCC(=O)OCc2cc(=O)n3cc(C)sc3n2)cc1` is 6% (active); for `COc1ccccc1-c1noc(-c2ccc(NCc3ccco3)c([N+](=O)[O-])c2)n1` it is 97%. Consider `Cn1c(=O)n(C)c2cc(NS(=O)(=O)c3ccc(Br)cc3)c(NCc3ccccc3)cc21`, for which the survival is 57%.

Regarding `Cc1ccc(NC(=O)N2CC3CCCN3c3ccccc32)cc1C` (configuration not stated), the survival was -4% (active).

Turning to `CCOc1ccc(OCC)c(NC(=O)CN(c2ccc(C)cc2)S(=O)(=O)c2c(C)n[nH]c2C)c1`, the survival was 32% (active). Take `O=C1c2[nH]nc(-c3ccccc3O)c2C(c2ccc(Cl)cc2)N1Cc1ccco1` (configuration not stated): the survival was -1% (active). The figure for `COc1ccc(NC(=O)c2cccn2-c2nnc(N3CCCCC3)s2)c(OC)c1` is 98%; for `Cc1ccc(-n2c3nc(=O)[nH]c(=O)c-3cc3c(C)nn(-c4ccccc4)c32)cc1Cl` it is 85%. Regarding `COc1ccc(NS(=O)(=O)c2ccc3c(c2)[C@H]2C=CC[C@H]2[C@@H](c2ccc(C(=O)O)cc2)N3)cc1`, the survival was 72%. For `Cc1oc(-c2cccc(Cl)c2)nc1CN1CCC(C(=O)NCCc2ccc(Cl)cc2)CC1`, the survival was 87%. The figure for `Cc1cccc(N2CCN(Cc3nnc(-c4cccc(Br)c4)o3)CC2)c1C` is 72%; for `CC(=O)c1c(C)n(-c2ccc(Cl)cc2)c2ccc(OC(=O)COc3ccccc3)cc12` it is 63%; for `Cc1ccc(C)c(N2CCN(CCCNC(=O)c3cnn(-c4ccccc4Cl)c3C3CCN(C(=O)OC(C)(C)C)CC3)CC2)c1` it is 74%. The figure for `Cc1cccc(Cn2c(SCc3ccc(C(=O)NC4CCCC4)cc3)nc3ccncc32)c1` is 54% (active).

`CCCCCOC(=O)CSc1ncnc2sc3c(c12)CCC(C)C3` (configuration not stated): the survival is -4% (active).

On to `COc1ccc(OCC(=O)Nc2cc(-c3nc4ccccc4s3)ccc2C)cc1`, for which the survival was 45% (active).

Regarding `CCOC(=O)c1cc(-c2ccccc2)n(-c2cccc(C(=O)Nc3cc(OC)cc(OC)c3)c2)c1C`, the survival was 81%.

As for `CCOC(=O)Cn1c(C2CC(=O)N(c3ccc(C)cc3)C2)nc2ccccc21` (configuration not stated), the survival is 66%. Consider `Cc1oc2ncn(C)c(=O)c2c1C(=O)NCc1ccc(Cl)cc1`, for which the survival was 84%. As for `Cc1ccc(C)c(CSc2cn(CCNC(=O)c3cccs3)c3ccccc23)c1`, the survival is 71%. Regarding `Cc1ccc(CNC(=O)C2CCCCN2S(=O)(=O)c2ccc(F)cc2)cc1` (configuration not stated), the survival was 84%. For the compound `CCOC(=O)c1cc(-c2ccc(C)cc2)n(CCC(=O)NCc2ccccc2)c1C`, the survival is 108%.

Consider `CCOc1ccc(NC(=O)c2c(NC(=O)c3ccco3)sc3c2CCC(C(C)(C)C)C3)cc1` (configuration not stated), for which the survival is 68%.

In the case of `O=C(Nc1cc(Cl)cc(Cl)c1)c1ccc(F)c(S(=O)(=O)N2CCCC2)c1`, the survival was 78%. Turning to `NC(=O)Cn1cc(F)c(=O)[nH]c1=O`, the survival was 87%. The figure for `CCc1ccc(NC(=O)CSc2ccc(-c3cccs3)nn2)cc1` is 72%. The figure for `Cc1cc(-c2ccc(S(=O)(=O)N3CCN(c4ccc(Cl)cc4)CC3)s2)on1` is 124%; for `CCC1CN(C(=O)N2CCC(C(=O)NCc3ccco3)CC2)c2ccccc2O1` (configuration not stated) it is 66%; for `CCc1ccccc1NC(=O)c1nnn(-c2ccc(F)cc2)c1C` it is 74%.

Take `Cc1ccc(C)c(NC(=O)n2ncc3cc(Cl)ccc32)c1`: the survival was 82%. Under `O=C(CSCc1ccccc1Cl)N1CCN(c2ccc(Cl)cc2)CC1` stands 92%. For the compound `O=C(NCc1ccccc1Cl)c1ccc(CS(=O)(=O)c2ccc(Br)cc2)o1`, the survival is 127%. For the compound `COc1ccc2c(c1)c1c(c(=O)n(-c3ccc(F)c(Cl)c3)c(=O)n1Cc1ccccc1C)n2C`, the survival is 83%. Consider `CCOc1ccccc1NC(=O)Cn1cc(C(=O)c2ccc(Cl)cc2)c(=O)c2ccc(C)nc21`, for which the survival was 87%. With `CCc1ccc(C(=O)c2cn(CC(=O)Nc3ccc4c(c3)OCCO4)c3ccc(F)cc3c2=O)cc1`, the survival is 78%.
